Data reported in PubChem BioAssay AID1851 (National Center for Advancing Translational Sciences (NCATS), 2009).
In all, about 16,000 compounds went through this assay and about 5,100 (32%) were called active. Another 25% or so got no clear call; they are omitted. Calls come from the whole dose curve; as a rule, active = well fitted curve in the direction sought with a large enough effect; inconclusive = small, poorly fitted or top-dose-only effect, or effect the other way; inactive = no such curve, though single readings can be large or run the other way. This is one part of the list. A structure can be active in one record and inactive in another.

Target: Cytochrome P450 3A4 (Homo sapiens) (UniProt P08684)
Experiment: Cytochrome panel assay with activity outcomes
Settings: recombinant CYP, pro-luciferin dealkylation, luminescence, p450-cyp3a4; series mostly up to 57.1 µM; activity, negative = inhibition: at the top concentration
% is set by controls: 0 for no effect and ±100 for the full control effect.

Chain of Cytochrome P450 3A4 (Homo sapiens) (P08684 whole entry, looked up): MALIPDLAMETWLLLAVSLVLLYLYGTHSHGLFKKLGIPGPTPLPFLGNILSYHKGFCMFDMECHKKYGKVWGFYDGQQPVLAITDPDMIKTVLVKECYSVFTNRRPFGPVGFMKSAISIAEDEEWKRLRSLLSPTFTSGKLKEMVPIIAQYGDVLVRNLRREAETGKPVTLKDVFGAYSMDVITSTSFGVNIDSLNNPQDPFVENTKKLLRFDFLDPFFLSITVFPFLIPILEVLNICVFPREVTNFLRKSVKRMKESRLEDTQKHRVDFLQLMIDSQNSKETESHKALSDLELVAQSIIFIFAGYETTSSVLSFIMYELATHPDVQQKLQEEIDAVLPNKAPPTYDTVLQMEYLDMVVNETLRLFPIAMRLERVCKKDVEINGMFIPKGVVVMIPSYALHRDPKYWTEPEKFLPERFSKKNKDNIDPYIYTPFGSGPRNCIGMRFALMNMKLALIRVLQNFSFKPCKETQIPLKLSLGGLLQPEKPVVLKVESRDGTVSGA

| Compound | activity, negative = inhibition | AC50 |
| --- | --- | --- |
| CN1[C@@H]2CC[C@H]1CC(OC(=O)c1cc(Cl)cc(Cl)c1)C2 (stereo not given in full) | -16.8% (inactive) |  |
| Nc1nc(OCc2ccccc2)c2[nH]cnc2n1 |  | 7.94 µM (active) |
| Cn1c(O)c(C(c2ccccn2)c2c(O)n(C)c(=S)n(C)c2=O)c(=O)n(C)c1=S |  | 0.794 µM (active) |
| Cc1sc2ccccc2c1CC1=NCCN1 | inactive |  |
| O=[As](O)(O)c1ccc2nc3cc([As](=O)(O)O)ccc3nc2c1 | 5.92% [at 11.4 µM] (inactive) |  |
| CC(C)Oc1cc(-n2c(=S)[nH]c3ccccc3c2=O)c(Cl)cc1Cl |  | 3.16 µM (active) |
| CCN(CC)CCn1ncc2c(N)ncnc21 | -6.29% [at 11.4 µM] (inactive) |  |
| O=[As](O)(O)c1ccc(NCc2ccccc2)cc1 | -8.35% [at 11.4 µM] (inactive) |  |
| C[C@@H]1[C@@H](C)N1C[C@H](O)Cn1ccnc1[N+](=O)[O-] (stereo not given in full) | -14.6% [at 11.4 µM] (inactive) |  |
| O=C(O)/C=C(\CC(=O)O)C(=O)O | -2.52% [at 11.4 µM] (inactive) |  |
| C[C@H]1CN(C2CCC(C#N)(c3ccc(F)cc3)CC2)CC[C@@]1(C(=O)O)c1ccccc1 (stereo not given in full) | 0.78% [at 25.6 µM] (inactive) |  |
| COc1ccc2[nH]cc(C3=CCNCC3)c2c1 |  | 1.26 µM (active) |
| COc1c2c(cc3c1OCO3)CCN(C)C2 | -16.8% [at 25.6 µM] (inactive) |  |
| O=C1c2ccccc2-c2cc([N+](=O)[O-])c([N+](=O)[O-])cc21 |  | 0.501 µM (active) |
| Cc1ccccc1-c1nc(CS(=O)CC(=O)N2CCC3(CC2)OCCO3)c(C)o1 (stereo not given) | 18.8% (inactive) |  |
| CC(C)C(=O)CP(=O)(O)O | 2.74% [at 11.4 µM] (inactive) |  |
| O=P(Nc1c(Cl)cccc1Cl)(c1ccccc1)c1nc2c(s1)CCCC2 (stereo not given) |  | 11.2 µM (active) |
| C[C@H]1C(=O)O[C@@H]2CCN3CC=C(COC(=O)[C@@](C)(O)[C@@]1(C)O)[C@H]23 | -3.99% [at 25.6 µM] (inactive) |  |
| C[N+]12CCC(CC1)[C@@H](OC(=O)C(O)(c1ccccc1)c1ccccc1)C2 | -11.8% [at 25.6 µM] (inactive) |  |
| C/C(=C\C=C/[C@@H](C)C(=O)O)[C@H]1CN[C@H](C(=O)O)[C@@H]1CC(=O)O | -6.56% (inactive) |  |

| Compound | activity, negative = inhibition | AC50 |
| --- | --- | --- |
| CC(C)(c1ccc(OC[C@@H]2CO2)cc1)c1ccc(OC[C@H]2CO2)cc1 | -15.7% (inactive) |  |
| Clc1cnc(Oc2ccc(Oc3ncc(Cl)cc3Cl)cc2)c(Cl)c1 | -3.91% (inactive) |  |
| CCCN1CCc2cc(O)cc3c2[C@H]1Cc1ccc(O)c(O)c1-3 | -22.6% (inactive) |  |
| CC(C)CN1CC[C@@]2(CCCN(C(=O)Oc3ccccc3)C2)C1 |  | 12.6 µM (active) |
| N=C1c2ccccc2CN1NC(=O)c1ccc(Cl)cc1 | -1.51% (inactive) |  |
| CN(C(=O)Cc1ccc(Cl)c(Cl)c1)[C@@H](CN1CCCC1)c1cccc(OCC(=O)O)c1 | -9.59% (inactive) |  |
| c1cc2cc(c1)C[n+]1ccc(c3ccccc31)NCc1ccc(cc1)CNc1cc[n+](c3ccccc13)C2 | 11.2% (inactive) |  |
| CCCN[C@@H]1CCc2c(OC)cccc2[C@@H]1C | -22.1% (inactive) |  |
| NC(N)=Nc1ccc2[nH]c3c(c2c1)C[C@]1(O)[C@@H]2Cc4ccc(O)c5c4[C@]1(CCN2CC1CC1)[C@@H]3O5 | 15.1% (inactive) |  |
| Nc1nc(N)c(Cn2ccnc2)c(=O)[nH]1 | -3.48% [at 11.4 µM] (inactive) |  |
| COc1ccc(NC(=O)NC2CC3CCCC(C2)N3Cc2ccccc2)cc1 (stereo not given) | 16.8% (inactive) |  |
| [N-]=[N+]=NCC(=O)c1c[nH]c(=O)[nH]c1=O | 17.4% [at 11.4 µM] (inactive) |  |
| O=C(O)[C@@H]1[C@H](C(=O)O)[C@]2(Cl)C(Cl)=C(Cl)[C@@]1(Cl)C2(Cl)Cl | -9.54% [at 11.4 µM] (inactive) |  |
| c1ccc2c(c1)[I+]c1ccccc1-2 |  | 3.16 µM (active) |
| O=c1[nH]cnc2[nH]cc(CN3CCCCC3)c12 | -10.7% [at 11.4 µM] (inactive) |  |
| CC(C)CN1CCC2(CC1)CCN(C(=O)Oc1ccccc1)CC2 | 10.7% (inactive) |  |
| COc1cc(CCN)c(OC)c(OC)c1 | -5.19% [at 11.4 µM] (inactive) |  |
| O=C(O)CS(=O)(=O)C(c1ccccc1)c1ccccc1 | 2.64% [at 11.4 µM] (inactive) |  |
| C=C(CC1(C(C)NP(=O)(c2ccccc2)c2ccccc2)CC1)c1ccccc1 (stereo not given) |  | 3.98 µM (active) |
| CCOP(=O)(OCC)c1nc(/C=C/c2ccccc2)oc1NCc1ccccc1 |  | 14.1 µM (active) |

| Compound | activity, negative = inhibition | AC50 |
| --- | --- | --- |
| O=C(Nc1ccc(F)cc1F)c1cccnc1Oc1cccc(C(F)(F)F)c1 | -19.7% (inactive) |  |
| C[C@H](CCC(=O)O)[C@H]1CC[C@]2(C)[C@@H]3C(=O)C[C@H]4C(C)(C)[C@@H](O)CC[C@]4(C)[C@H]3C(=O)C[C@@]12C | -2.04% [at 11.4 µM] (inactive) |  |
| CN(N=O)c1cc(O)ccc1O | -16.5% (inactive) |  |
| O=C(c1ccncc1)N1CCC2(CC1)CN(Cc1ccccc1)C2 |  | 20 µM (active) |
| NC(N)=NCCN=C(N)N | 0.983% [at 11.4 µM] (inactive) |  |
| C[C@]1(C(=O)O)[C@@H]2CC[C@@H](O2)[C@@]1(C)C(=O)O | -4.96% (inactive) |  |
| CC(C)CN1CCCC2(CCN(C(=O)c3ccncc3)CC2)C1 |  | 12.6 µM (active) |
| O=C(O)[C@H]1C[C@@H]1[C@H](NP(=O)(c1ccccc1)c1ccccc1)c1ccccc1 | -25.2% (inactive) |  |
| COC(=O)N1CCC2(CCCN(C)C2)CC1 | inactive |  |
| CCOC(=O)c1ncn2c1CN(C)C(=O)c1cc(F)ccc1-2 | -3.59% (inactive) |  |
| O=c1cccc2n1CC1CNC[C@H]2C1 | inactive |  |
| CC[C@@]1(O)C(=O)OCc2c1cc1n(c2=O)Cc2cc3ccccc3nc2-1 |  | 6.31 µM (active) and inactive |
| O=c1cc(-c2ccc(O)cc2)oc2c([C@H]3O[C@@H](CO)[C@@H](O)[C@@H](O)[C@@H]3O)c(O)cc(O)c12 | -6.72% [at 25.6 µM] (inactive) |  |
| CN1C(=O)C(=Cc2ccc(N3CCCCCC3)o2)C(=O)N(C)C1=S |  | 3.98 µM (active) |
| COC1=C[C@H]2C3=C([C@H]2C1=O)[C@H](NC(C)=O)CCc1cc(OC)c(OC)c(OC)c13 | inactive |  |
| c1ccc(CN2CCC3(CCNCC3)CC2)cc1 | -7.57% (inactive) |  |
| O=P(Nc1ccccc1)(Nc1ccccc1)Oc1cccc(Cl)c1 | -28.2% [at 2.29 µM] (inactive) |  |
| Oc1cccc2cccnc12 | -3.42% [at 11.4 µM] (inactive) |  |
| O=[N+]([O-])c1cc(-c2ccc([As](=O)(O)O)cc2)ccc1[As](=O)(O)O | 9.09% [at 11.4 µM] (inactive) |  |
| C1C[C@@H]2CN(CCCN3CCOCC3)[C@@H](C1)O2 | -5.91% [at 11.4 µM] (inactive) |  |
